The record followed here is PubChem BioAssay (Tox21).

Experiment [1] is described as follows: Nuclear factor erythroid 2-related factor 2/antioxidant responsive element (Nrf2/ARE) small molecule agonists: qHTS cell viability counter screen in human keratinocytes (AID 1919968; active = well fitted curve in the direction sought with a large enough effect in the repeat runs; an effect the other way counts as inactive or inconclusive; note: nearly all actives have a fitted effect of over 55% in size). The procedure, abridged: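 After a 5 h attachment period, ARE-reporter keratinocytes were dosed with compounds in DMSO and then cultured 23 h at 37 C. Cell viability came from CellTiter-Fluor signal read after a further 1 h.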

The nature of experiment [2]: Nuclear factor erythroid 2-related factor 2/antioxidant responsive element (Nrf2/ARE) small molecule agonists: luciferase reporter gene qHTS assay in human keratinocytes (AID 1919969). Note: nearly all actives have a fitted effect of over 35% in size. Note: potency is the fitted concentration of half-maximal effect. For orientation: In a reporter assay the amount or activity of a reporter protein is the signal.
Experiment [3] concerns the target Gonadotropin-releasing hormone receptor (Homo sapiens) (UniProt P30968). Kind of experiment: Human gonadotropin-releasing hormone receptor (GnRHR) small molecule agonists, calcium flux assay in GnRHR-HEK293 cells (AID 1920063). Note: nearly all actives have a fitted effect of over 35% in size. The procedure, abridged:
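We seeded human GnRHR-expressing HEK293 cells for 18 hours, loaded them with calcium dye for an hour at 37 C, added test compounds, and recorded fluorescence intensity kinetically for three minutes.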

In experiment [4] the target is KiSS-1 receptor (Homo sapiens) (UniProt Q969F8). As to the kind of experiment: Human kisspeptin (KISS1R) small molecule agonists, calcium flux assay in KISS1R-HEK293 cells (AID 1920064; active = well fitted curve in the direction sought with a large enough effect in the repeat runs; an effect the other way counts as inactive or inconclusive). The procedure, abridged:
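Kinetic calcium assay, 1 s sampling over 3 min at Ex/Em 480/540, in HEK293 cells engineered with human KISS1R; compounds delivered in DMSO after 1 h dye loading.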
A general note: A change in cytosolic calcium serves as a functional read-out for many receptors and channels.

Experiment [5] is described as follows: G protein-coupled receptor (GPCR) small molecule agonists, calcium flux assay: HEK293 wild type cell line counter screen (AID 1920065). The procedure, abridged:
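Calcium-sensitive dye, loaded 1 h at 37 C into cells cultured 18 h, reports compound-evoked calcium release as fluorescence (Ex/Em 480/540), measured over 3 min. Agonist mode; 15-point titrations, triplicate.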

The nature of experiment [6]: p53 small molecule agonists, cell-based qHTS assay with human liver microsomes (AID 1963577). Note: potency is the fitted concentration of half-maximal effect. The procedure, abridged:
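p53RE-bla cells, 4,000/well, compound added after 5 h, with human liver microsomes 0.5 mg/mL and NADPH 0.5 mg/mL final; 16 h at 37 C, then LiveBLAzer 2 h RT, fluorescence.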
For orientation: qHTS replaces the single test concentration by a dilution series.

Experiment [7] is described as follows: p53 small molecule agonists, cell-based qHTS assay with human liver microsomes: qHTS cell viability counter screen (AID 1963579). Note: nearly all actives have a fitted effect of over 45% in size. The procedure, abridged: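 p53RE-bla cells, 4,000/well, dosed 5 hours after plating, with human liver microsomes (0.5 mg/mL final) plus NADPH (0.5 mg/mL final), 16 hours at 37 C. Viability read as CellTiter-Glo luminescence after 30 min at room temperature.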

Experiment [8] can be described thus: p53 small molecule agonists, cell-based qHTS assay with rat liver microsomes: qHTS cell viability counter screen (AID 1963580). Note: nearly all actives have a fitted effect of over 45% in size. The procedure, abridged:
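p53RE-bla HCT-116 cells were exposed 16 h at 37 C to compounds with rat liver microsomes (0.5 mg/mL) and NADPH (0.5 mg/mL). Viability was measured in the same wells as ATP content by CellTiter-Glo luminescence.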

Experiment [9] is described as follows: p53 small molecule agonists, cell-based qHTS assay: qHTS cell viability counter screen (AID 1963581). Note: nearly all actives have a fitted effect of over 45% in size. The procedure, abridged: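 Following 5 h attachment, HCT-116 p53RE-bla cells took up compound for 16 h at 37 C; the reporter was read with B/G FRET substrate (2 h RT), and viability then via CellTiter-Glo ATP luminescence.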
A short description of experiment [10]: p53 small molecule agonists, cell-based qHTS assay (AID 1963582; active = well fitted activation curve with a large enough effect in the signal ratio in the repeat runs, not every such curve was filed as active; the % refers to the signal ratio). The procedure, abridged:
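In this cell-based concentration-response screen, a p53 response element drives beta-lactamase; cells received DMSO-borne compounds after 5 h culture and were incubated a further 16 h before FRET substrate development.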

Experiment [11] has as its target 5-hydroxytryptamine receptor 2A (Homo sapiens) (UniProt P28223). As to the kind of experiment: 5-hydroxytryptamine receptor 2A (HTR2A) small molecule antagonists, cell-based qHTS assay (AID 1963586). Note: nearly all actives have a fitted effect of over 45% in size. The procedure, abridged:
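Antagonist-mode intracellular calcium assay: DOI (4 nM) added after 5 min compound pre-incubation at room temperature to dye-loaded HTR2A-CHO cells. Fluorescence followed for 3 min, sampled every second.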

For experiment [12] the target is unchanged. As to the kind of experiment: 5-hydroxytryptamine receptor 2A (HTR2A) small molecule agonists, cell-based qHTS assay (AID 1963587). Note: nearly all actives have a fitted effect of over 30% in size. The procedure, abridged: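 CHO cells stably expressing human HTR2A, plated 18 h, loaded with calcium dye 1 h at 37 C. Agonist mode: compounds added and intracellular calcium fluorescence recorded kinetically for 2 min at 1 sec intervals.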

In experiment [13] the target is Muscarinic acetylcholine receptor M1 (Homo sapiens) (UniProt P11229). Kind of experiment: Cholinergic receptor muscarinic 1 (CHRM1) small molecule antagonists, cell-based qHTS assay (AID 1963588). Note: nearly all actives have a fitted effect of over 40% in size. Note: potency is the fitted concentration of half-maximal effect. The procedure, abridged:
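CHRM1-CHO calcium-flux assay, antagonist mode. Cells were seeded 18 h, dye-loaded 1 h at 37 C and given compound for 5 min at RT, then acetylcholine was added at 50nM. FDSS fluorescence was read 3 min; 15 concentrations, three runs.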

The target is the same in experiment [14]. Kind of experiment: Cholinergic receptor muscarinic 1 (CHRM1) small molecule agonists, cell-based qHTS assay (AID 1963589). Note: nearly all actives have a fitted effect of over 35% in size. The procedure, abridged: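 Measures agonist-induced intracellular calcium rise. Stable human CHRM1 CHO line, 1 h dye load at 37 C, compounds from DMSO, kinetic fluorescence read.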
The nature of experiment [15]: cAMP Responsive Elements (CRE) small molecule agonists, cell-based qHTS assay (AID 1963590). The procedure, abridged:
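A CRE-responsive beta-lactamase reporter in HEK 293T cells was used. Treatment ran 3 h at 37 C; detection used LiveBLAzer B/G FRET substrate for 2 h at room temperature.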

Experiment [16] in a line: cAMP Responsive Elements (CRE) small molecule antagonists, cell-based qHTS assay (AID 1963591; active = well fitted inhibition curve with a large enough effect in the signal ratio in the repeat runs, not every such curve was filed as active; the % refers to the signal ratio). The procedure, abridged:
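HEK293T cells carrying a CRE-driven beta-lactamase reporter receive compound and NKH477 (0.25 uM final) for 3 h. Fluorescence from LiveBLAzer B/G FRET substrate is read after 2 h at room temperature.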

Experiment [17] concerns the target Beta-2 adrenergic receptor (Homo sapiens) (UniProt P07550). As to the kind of experiment: Adrenergic beta2 receptor (ADRB2) small molecule antagonists, cell-based qHTS assay (AID 1963592). Note: series mostly up to about 92 µM; nearly all actives have a fitted effect of over 50% in size. The procedure, abridged: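 Cells (CHO, stable ADRB2 overexpression) incubated 18-20hr at 37C; compounds added from DMSO; agonist mix (1nM isoproterenol, 100uM IBMX, 25uM Ro-20-1724) added; 0.5hr RT; d2-cAMP and anti-cAMP-cryptate added; 1hr RT; 665/615 nm read.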

Experiment [18] addresses D(2) dopamine receptor (Homo sapiens) (UniProt P14416). As to the kind of experiment: Dopamine D2 receptor (DRD2) small molecule agonists, cell-based qHTS assay (AID 1963594). Note: nearly all actives have a fitted effect of over 35% in size. The procedure, abridged: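 HEK293 cells stably expressing human DRD2, pre-treated with PDE inhibitor Ro20-1724 (0.1 mM final) and compound 10 min at room temperature, then stimulated with NKH477 (200nM […]) for 30 min. cAMP read by HTRF (665/620 nm).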

Experiment [19] has the same target. As to the kind of experiment: Dopamine D2 receptor (DRD2) small molecule antagonists, cell-based qHTS assay (AID 1963595; active = well fitted inhibition curve with a large enough effect in the signal ratio in the repeat runs, with a control signal flat; the % refers to the signal ratio). The procedure, abridged: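 HTRF cAMP read-out at 665 and 620 nm emission (340 nm excitation). Antagonist mode: compounds were tested against 12 nM quinpirole in DRD2-HEK293 cells, with 200 nM NKH477 raising cAMP and 0.1 mM Ro20-1724 blocking its breakdown.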

Experiment [20] can be described thus: p53 small molecule agonists, cell-based qHTS assay with rat liver microsomes (AID 1963578). The procedure, abridged:
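p53RE-bla cells, 4,000/well, pre-incubated 5 h, then given compounds plus rat liver microsomes (0.5 mg/mL final) and NADPH (0.5 mg/mL final). Incubation 16 h at 37 C; beta-lactamase reporter read by LiveBLAzer fluorescence after 2 h at room temperature.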

Unmarked numbers belong to inactive results. Results filed as inconclusive are left out. The source made the active and inactive calls. Unless noted, calls come from the whole dose curve.
% is set by controls: 0 for no effect and ±100 for the full control effect.

Chain of Gonadotropin-releasing hormone receptor (Homo sapiens) (P30968 whole entry, looked up): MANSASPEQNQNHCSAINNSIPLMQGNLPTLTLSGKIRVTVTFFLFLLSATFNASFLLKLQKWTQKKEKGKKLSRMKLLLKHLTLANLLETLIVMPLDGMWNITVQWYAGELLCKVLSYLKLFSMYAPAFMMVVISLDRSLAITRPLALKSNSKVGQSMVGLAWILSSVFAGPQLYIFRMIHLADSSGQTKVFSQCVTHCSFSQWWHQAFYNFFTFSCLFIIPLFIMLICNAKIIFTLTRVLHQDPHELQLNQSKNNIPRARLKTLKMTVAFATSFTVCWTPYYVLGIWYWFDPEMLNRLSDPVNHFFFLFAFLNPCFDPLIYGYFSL
Chain of 5-hydroxytryptamine receptor 2A (Homo sapiens) (P28223 whole entry, looked up): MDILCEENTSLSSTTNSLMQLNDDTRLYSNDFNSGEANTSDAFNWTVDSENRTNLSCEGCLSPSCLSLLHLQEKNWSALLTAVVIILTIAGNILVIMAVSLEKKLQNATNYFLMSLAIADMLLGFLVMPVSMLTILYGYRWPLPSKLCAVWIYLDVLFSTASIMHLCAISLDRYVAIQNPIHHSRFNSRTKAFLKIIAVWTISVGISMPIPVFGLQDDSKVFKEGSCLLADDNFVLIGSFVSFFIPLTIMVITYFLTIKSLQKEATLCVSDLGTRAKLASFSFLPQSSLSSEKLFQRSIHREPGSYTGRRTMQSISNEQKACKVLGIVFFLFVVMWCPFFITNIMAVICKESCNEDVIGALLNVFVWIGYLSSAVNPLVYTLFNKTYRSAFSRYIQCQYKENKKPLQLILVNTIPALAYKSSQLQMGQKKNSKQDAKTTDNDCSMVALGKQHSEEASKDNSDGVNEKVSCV
Chain of Muscarinic acetylcholine receptor M1 (Homo sapiens) (P11229 whole entry, looked up): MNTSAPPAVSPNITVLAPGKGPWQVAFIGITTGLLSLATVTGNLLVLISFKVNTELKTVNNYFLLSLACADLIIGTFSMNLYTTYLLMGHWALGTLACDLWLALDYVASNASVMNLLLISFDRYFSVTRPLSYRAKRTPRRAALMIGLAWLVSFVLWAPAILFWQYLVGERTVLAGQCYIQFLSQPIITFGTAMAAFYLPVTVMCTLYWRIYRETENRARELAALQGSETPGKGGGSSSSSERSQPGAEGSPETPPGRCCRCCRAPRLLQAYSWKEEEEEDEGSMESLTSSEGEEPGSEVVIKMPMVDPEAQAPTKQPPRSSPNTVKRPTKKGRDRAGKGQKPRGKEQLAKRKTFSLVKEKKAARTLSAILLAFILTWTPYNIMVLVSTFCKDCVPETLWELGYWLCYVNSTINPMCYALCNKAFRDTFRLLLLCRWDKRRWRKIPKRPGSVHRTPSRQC
Chain of Beta-2 adrenergic receptor (Homo sapiens) (P07550 whole entry, looked up): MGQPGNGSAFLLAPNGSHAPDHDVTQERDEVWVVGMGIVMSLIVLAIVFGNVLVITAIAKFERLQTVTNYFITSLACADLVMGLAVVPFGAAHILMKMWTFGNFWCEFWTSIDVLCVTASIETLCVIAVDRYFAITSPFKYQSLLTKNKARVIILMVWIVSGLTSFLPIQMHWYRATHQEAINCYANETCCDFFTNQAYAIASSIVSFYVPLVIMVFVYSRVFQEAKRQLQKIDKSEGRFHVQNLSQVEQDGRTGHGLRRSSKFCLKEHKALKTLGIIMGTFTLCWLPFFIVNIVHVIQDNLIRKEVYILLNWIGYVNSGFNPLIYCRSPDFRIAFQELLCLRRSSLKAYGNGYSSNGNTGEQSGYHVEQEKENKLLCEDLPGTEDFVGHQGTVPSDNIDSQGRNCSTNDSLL
Chain of D(2) dopamine receptor (Homo sapiens) (P14416 whole entry, looked up): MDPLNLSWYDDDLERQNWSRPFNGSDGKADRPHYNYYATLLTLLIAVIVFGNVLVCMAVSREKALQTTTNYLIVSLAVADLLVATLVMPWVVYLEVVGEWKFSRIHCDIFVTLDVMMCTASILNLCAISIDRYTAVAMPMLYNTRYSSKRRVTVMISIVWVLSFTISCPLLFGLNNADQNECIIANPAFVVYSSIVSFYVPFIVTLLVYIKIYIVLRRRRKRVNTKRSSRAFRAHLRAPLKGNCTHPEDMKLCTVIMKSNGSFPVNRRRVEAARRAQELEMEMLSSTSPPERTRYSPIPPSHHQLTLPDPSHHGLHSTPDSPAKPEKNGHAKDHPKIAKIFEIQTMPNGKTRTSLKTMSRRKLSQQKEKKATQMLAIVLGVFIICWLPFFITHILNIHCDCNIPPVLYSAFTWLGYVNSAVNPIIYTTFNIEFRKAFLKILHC
Chain of KiSS-1 receptor (Homo sapiens) (Q969F8 whole entry, looked up): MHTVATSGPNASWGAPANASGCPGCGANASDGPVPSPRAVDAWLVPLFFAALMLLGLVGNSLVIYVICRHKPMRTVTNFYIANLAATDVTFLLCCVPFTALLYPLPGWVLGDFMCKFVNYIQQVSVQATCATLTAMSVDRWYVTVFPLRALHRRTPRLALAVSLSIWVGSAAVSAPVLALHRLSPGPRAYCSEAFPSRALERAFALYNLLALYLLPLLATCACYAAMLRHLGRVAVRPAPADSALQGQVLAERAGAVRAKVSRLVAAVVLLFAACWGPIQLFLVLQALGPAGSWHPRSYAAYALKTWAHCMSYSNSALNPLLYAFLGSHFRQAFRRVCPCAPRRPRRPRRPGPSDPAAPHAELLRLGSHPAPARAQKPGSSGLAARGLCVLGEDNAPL

For the compound `CN(C)C(=O)Nc1cccc(OC(=O)NC(C)(C)C)c1`, the Potency entry in [1], in experiment [2], in experiment [3], in experiment [4], in experiment [5] and in experiment [6] was “inactive” throughout. The Potency result in [7], in experiment [8], in experiment [9], in experiment [10], in experiment [11] and in experiment [12] was “inactive” throughout. Moreover, the Potency result in experiment [13], in experiment [14], in experiment [15], in [16], in experiment [17] and in experiment [18] was “inactive” in each case. The Potency result in experiment [19] was “inactive”.

`O=C(CBr)Nc1ccc(Cl)cc1C(=O)c1ccccc1F`: the Potency result in [1], in experiment [2], in [3], in [4], in [5] and in [6] was “inactive” each time. Moreover, the Potency result in [20], in experiment [8], in [11], in [13], in experiment [14] and in experiment [15] was “inactive” in each case. Also, the Potency result in [17], in experiment [18] and in experiment [19] was “inactive” throughout.

Take `CC(CC(C#N)(c1ccccc1)c1ccccc1)N(C)C` (stereo not given): the Potency entry in experiment [1], in experiment [2], in [3], in experiment [4], in [5] and in [6] was “inactive” throughout. In addition, the Potency entry in [7], in [8], in experiment [9], in experiment [10], in [12] and in experiment [14] was “inactive” throughout. Further, the Potency entry in [15], in experiment [16], in [17], in [18] and in experiment [19] was “inactive” in each case. In addition, in [13], the Potency was 0.0105 µM (active).

Turning to `CC(=O)OCC1=C(C(=O)O)N2C(=O)[C@@H](N)[C@H]2SC1`, the activity change, negative = cytotoxicity is 3.02% [at 19 µM] in experiment [1] and 0.524% [at 13.5 µM] in experiment [8]. For the same compound, the activity, positive = activation in experiment [2] is -4.57% [at 19 µM]. For the same compound, in [3], the activity change is -1.33% [at 11.8 µM, stronger effect = higher value]. Further, the activation in experiment [4] was -0.221% [at 15.8 µM]; in experiment [5], 1.18% [at 11.8 µM]; in experiment [6], 8.26% [at 13.5 µM]; in experiment [20], 0.252% [at 13.6 µM]; in [10], 1.4% [at 13.5 µM]; in [12], 1.54% [at 15.9 µM]. Moreover, the activation is 0.141% [at 15.8 µM] in experiment [14], -2.32% [at 19 µM] in experiment [15] and 5.76% [at 19 µM] in experiment [18]. The activity, negative = inhibition in experiment [11] is 10.6% [at 12.7 µM]; in experiment [13], 7.63% [at 12.6 µM]. The activity change, negative = inhibition in experiment [16] was -7.18% [at 18.9 µM]; in [17] it was -0.292% [at 19 µM]; in [19], 7.52% [at 18.9 µM].

Regarding `CSc1ccc(C(=O)C(C)(C)N2CCOCC2)cc1`, the Potency entry in experiment [1], in experiment [2], in experiment [3], in [4], in experiment [5] and in experiment [6] was “inactive” in each case. The Potency entry in experiment [7], in [8], in experiment [9], in [10], in [11] and in [12] was “inactive” each time. For the same compound, the Potency entry in [13], in experiment [14], in [15], in [17], in experiment [18] and in [19] was “inactive” in each case.

For `COP(=O)(OC)O/C(=C\Cl)c1cc(Cl)c(Cl)cc1Cl`, the Potency result in [1], in experiment [3], in experiment [4], in experiment [5], in [7] and in experiment [8] was “inactive” in each case. Further, the Potency entry in experiment [9], in [10], in experiment [11], in experiment [12], in experiment [13] and in experiment [14] was “inactive” each time. For the same compound, the Potency entry in [15], in experiment [17], in experiment [18] and in [19] was “inactive” in each case. Moreover, the figures for the Potency in experiment [2] and in [6] were 68.6 µM (active) and 40.8 µM (active), respectively.

In the case of `ClCC(Cl)Cl`, the Potency entry in experiment [1], in experiment [2], in [3], in [4], in experiment [5] and in [6] was “inactive” each time. For the same compound, the Potency result in [20], in experiment [9], in experiment [10], in experiment [15], in experiment [16] and in [17] was “inactive” each time. Besides, the Potency result in experiment [18] and in experiment [19] was “inactive” throughout.
